Results taken from PubChem BioAssay (NCI).
Compounds without any hit were thinned out: in the full panel of roughly 83,000, 20% have a hit.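 The test compound was applied at a single concentration to cells in 96-well plates for 48 hours, and percent growth was recorded.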

Columns and labels:
Assay in all cases: NCI-60 one-dose screen, 48 h (100 = growth as untreated, 0 = no growth, -100 = all killed)
Details in all cases: 10 µM; active = growth percent below 10; inactive = the rest
[1] = test system: NCI-H23 lung
[2] = test system: NCI-H226 lung
[3] = test system: NCI-H322M lung
[4] = test system: NCI-H460 lung
[5] = test system: HOP-92 NSCLC
[6] = test system: NCI-H522 lung
[7] = test system: A549/ATCC NSCLC
[8] = test system: 786-0 renal
[9] = test system: COLO 205 colon
[10] = test system: DU-145 prostate
[11] = test system: K-562 leukemia
[12] = test system: MALME-3M melanoma
[13] = test system: MDA-MB-231 breast
[14] = test system: RXF 393 renal
[15] = test system: SF-268 CNS
[16] = test system: SF-295 CNS
[17] = test system: SF-539 CNS
[18] = test system: UACC-257 melanoma
[19] = test system: M14 melanoma
[20] = test system: HOP-62 NSCLC

Measured: growth

CC(C)=NNC(N)=S
inactive: [1] 77.7% | [2] 83.7% | [3] 104% | [4] 83.4% | [5] 85.8% | [6] 88% | [7] 92.6% | [8] 104% | [9] 83.5% | [10] 88.3% | [11] 48.2% | [12] 78.4% | [13] 83.8% | [14] 93.1% | [15] 90.7% | [16] 85.4% | [17] 108% | [18] 77.9% | [19] 65.2%

COc1cc(/C=C(\C#N)C(=O)c2ccccc2)ccc1OCc1ccccc1
inactive: [1] 91.5% | [2] 92.3% | [3] 91.6% | [4] 101% | [5] 95.7% | [6] 97.6% | [7] 104% | [8] 101% | [10] 102% | [11] 120% | [12] 86.1% | [13] 94.6% | [14] 100% | [15] 93.2% | [16] 103% | [17] 99.9% | [18] 106% | [19] 97.5%

O=C1N(C[P+](c2ccccc2)(c2ccccc2)c2ccccc2)CCCN1C[P+](c1ccccc1)(c1ccccc1)c1ccccc1
inactive: [1] 109% | [2] 102% | [3] 106% | [4] 107% | [5] 79.5% | [6] 108% | [7] 101% | [8] 103% | [10] 117% | [11] 93.9% | [12] 103% | [13] 90.8% | [14] 113% | [15] 115% | [16] 96.4% | [17] 106% | [18] 101% | [19] 98.2%

c1ccc2c(c1)Sc1ccccc1S2
inactive: [1] 99% | [2] 95.9% | [3] 92.5% | [4] 101% | [5] 81.8% | [6] 98.6% | [7] 94.2% | [8] 94.9% | [9] 111% | [10] 108% | [11] 103% | [12] 101% | [13] 94.1% | [14] 99.5% | [15] 109% | [16] 101% | [17] 106% | [18] 99.9% | [19] 103%

O=C(O)c1cccc([N+](=O)[O-])c1
inactive: [1] 95% | [2] 107% | [3] 97.4% | [4] 106% | [5] 96% | [6] 112% | [7] 105% | [8] 104% | [9] 113% | [10] 104% | [11] 96% | [12] 105% | [13] 102% | [14] 117% | [15] 100% | [16] 94.9% | [17] 103% | [18] 107% | [19] 104%

CCOC(=O)CCCC(=O)OCC
inactive: [1] 97.9% | [2] 104% | [3] 99.2% | [4] 105% | [5] 101% | [6] 105% | [7] 101% | [8] 102% | [9] 101% | [10] 103% | [11] 101% | [12] 95.7% | [13] 100% | [15] 96.7% | [16] 101% | [17] 98.4% | [18] 99% | [19] 99.2%

O=C1C=CC2=C3c4cc(O)c(O)cc4CC3(O)COC2=C1O (stereo not given)
inactive: [1] 117% | [2] 95.1% | [3] 107% | [20] 100% | [6] 84.5% | [8] 92.1% | [9] 98.6% | [10] 119% | [11] 108% | [12] 124% | [13] 99.1% | [15] 107% | [16] 107% | [17] 90% | [19] 102%

COc1cc(C(N)=O)cc(OC)c1OC
inactive: [1] 101% | [2] 102% | [3] 106% | [20] 99.6% | [6] 102% | [8] 108% | [9] 101% | [10] 112% | [11] 112% | [12] 110% | [13] 105% | [14] 119% | [15] 101% | [16] 100% | [17] 98.9% | [18] 102% | [19] 107%

CCOC(=O)c1coc(C(=O)OCC)c1C(=O)OCC
inactive: [1] 100% | [2] 111% | [3] 120% | [20] 119% | [6] 128% | [7] 108% | [8] 108% | [9] 128% | [10] 116% | [11] 112% | [12] 116% | [13] 107% | [14] 123% | [15] 105% | [16] 102% | [18] 112% | [19] 120%
